ELG1 genotoxic: inducers of genotoxicity in HEK293T ELG1-luciferase cells; Potency, µM (highest dose often 46 µM), for inactives: at the highest dose activity change, positive = activation, actives largely listed as activators; hit rate 1.3% among 330,000; HEK293T ELG1-luciferase reporter, luminescence, 16 h; further: % of control where 0% means no effect; nearly all actives have a fitted effect of over 60% in size
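Reporter readout depends on ELG1 protein level, which increases with genetic stress. After 16 hr compound exposure at 37 °C, luciferase activity was quantified using ONE-Glo.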
SMN2 splice enh: SMN2 splice variant enhancement; HEK293 SMN2-luciferase splicing reporter, luminescence, 30-36 h; Potency, µM (doses to about 46.1 µM), inactives show at the highest dose activity change, positive = activation, actives largely listed as activators; hit rate 2.8% among 210,000; AID 1458; further: % of control where 0% means no effect; nearly all actives have a fitted effect of over 55% in size
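qHTS luciferase splicing reporter: luminescence rises when SMN2 exon 7 is included in transfected HEK293 cells. Compound exposure lasted 30-36 h at 37C, with 4.5 mM final sodium butyrate as control, followed by a ONE-Glo read.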
NPC1 promoter act: NPC1 promoter activation. hit rate 2.4% among 320,000. Huh7 NPC1 promoter luciferase reporter, 24 h. Potency, µM (doses to about 9.22 µM), inactives show at the top dose activation, actives largely listed as activators. AID 485313; further: % of control where 0% means no effect; nearly all actives have a fitted effect of over 60% in size
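Quantitative HTS used a cell-based reporter: Huh7 cells stably bearing the NPC1 promoter upstream of luciferase were treated with compounds for 24 h, and promoter activation was read as luminescence.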
FLuc counter: inhibits or activates purified firefly luciferase, miR-21 counter-screen. P08659. purified FLuc, Km substrates, luminescence inhibition. Potency, µM (highest dose often 57.5 µM), without a hit: at the highest dose activity change, negative = inhibition, actives largely listed as inhibitors. hit rate 6.9% among 360,000. AID 588342;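 further: plate controls were vehicle for no effect and reference inhibitor for full effect; nearly all actives have a fitted effect of over 55% in size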
Target sequence (P08659 whole entry, looked up): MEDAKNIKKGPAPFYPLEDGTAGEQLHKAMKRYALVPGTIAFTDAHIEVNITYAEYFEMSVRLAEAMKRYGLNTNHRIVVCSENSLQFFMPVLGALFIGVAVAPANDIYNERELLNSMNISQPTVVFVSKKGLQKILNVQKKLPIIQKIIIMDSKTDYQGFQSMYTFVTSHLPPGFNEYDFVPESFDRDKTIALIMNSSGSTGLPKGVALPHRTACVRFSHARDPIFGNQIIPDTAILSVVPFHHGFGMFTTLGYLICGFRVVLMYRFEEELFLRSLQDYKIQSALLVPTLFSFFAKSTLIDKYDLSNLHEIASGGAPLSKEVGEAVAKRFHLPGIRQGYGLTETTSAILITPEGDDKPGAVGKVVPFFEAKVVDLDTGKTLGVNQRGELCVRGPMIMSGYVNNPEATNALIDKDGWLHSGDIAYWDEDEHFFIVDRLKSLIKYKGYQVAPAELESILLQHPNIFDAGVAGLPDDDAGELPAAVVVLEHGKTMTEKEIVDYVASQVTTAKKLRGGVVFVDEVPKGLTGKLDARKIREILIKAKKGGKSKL
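Purified P. pyralis luciferase, 10 nM final, with Km-level 10 uM D-luciferin and 10 uM ATP in 50 mM Tris acetate pH 7.5, 10 mM Mg acetate, 0.01% Tween-20, 0.05% BSA; 6-point qHTS titration about 60 µM downward; luminescence read.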
Rab9 promoter act: Rab9 promoter activation; Potency, µM (top dose mostly 9.22 µM), for the others: top-dose activation, negative = inhibition, usual class: activators; Huh7 Rab9 promoter-luciferase reporter, luminescence, 24 h; AID 485297; hit rate 2.8% among 320,000; further: % of control where 0% means no effect; nearly all actives have a fitted effect of over 60% in size
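Luminescence read-out: Huh7 cells stably expressing Rab9-luciferase, treated 24 h with compound at 37 °C, then lysed with luciferase reagent for 10 min at ambient before reading.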
The depositor's hits bear a star; ? = inconclusive; / = not tested or not shown; [ ] = dose if it differs, or a comment. Hits are enriched below; roughly 7.4% of the tested compounds scored in any of these assays. The call rests on the fitted dose curve; in most records, active means well fitted curve in the direction sought with a large enough effect; inconclusive means small, poorly fitted or top-dose-only effect, or another doubt; inactive means no such curve, though single readings can be large; an effect the other way counts as inactive or inconclusive. Potency means the concentration at half of the fitted maximal effect.

SMILES	ELG1 genotoxic	SMN2 splice enh	NPC1 promoter act	FLuc counter	Rab9 promoter act
COc1ccc(N=Nc2nc(-c3ccccc3)c(-c3ccccc3)[nH]2)cc1	-8.3%	1.7%[1.84 µM]	-0.1%	9.53µM*	-3.6%
COc1ccc(NC(=O)/C=C/c2ccccc2)cn1	?	10.4%[1.84 µM]	3.55µM*	8.49µM*	2.51µM*
O=C(c1ccco1)N1CCN(C(=O)c2cn(-c3ccccc3)nc2-c2ccccc2)CC1	5.5%	/	14.4%	6.01µM*	2.8%
CC(C)CC(C(=O)NCC1CCN(Cc2ccc(F)cc2)CC1)N1Cc2ccccc2C1=O (stereo not drawn)	/	/	/	-1.2%	/
Cc1c(OCC(=O)NCc2ccccn2)ccc2c3c(c(=O)oc12)CCCC3	-0.5%	/	10.4%	-4.2%	0.2%
CCCOc1cccc(-c2cc(C(=O)N/N=C/c3ccccn3)c3ccccc3n2)c1	?	/	-1.5%	3.79µM*	-13.4%
CCCCOC(=O)Sc1nc2ccccc2o1	-7.0%	12.7%	-1.9%	15.1µM*	-11.5%
O=C(c1cc2cc(Cl)ccc2oc1=O)N1CCOCC1	1.0%	10.6%	-3.2%	0.1%	-0.2%
O=C(COC(=O)CNC(=O)c1ccc(Br)o1)Nc1ccc2c(c1)OCCO2	-1.3%	4.5%	-1.9%	-3.1%	7.2%
Cc1ccc(Cl)c2sc(NC(=O)C3=COCCO3)nc12	?	/	-4.8%	19µM*	4.9%
O=C(Nc1nncs1)c1cc(S(=O)(=O)N2CCOCC2)ccc1Cl	-5.5%	/	9.3%	-2.6%	-4.7%
CCNC(=O)CC1C(=O)N(c2ccccc2)C(=O)N1Cc1ccc(F)cc1 (stereo not drawn)	/	-1.1%	/	-2.3%	/
O=c1nc2n(c3ccccc13)Cc1ccccc1-2	-1.1%	12.3%	-1.9%	5.8%	-1.7%
Cc1ccc(Nc2nc3ccccc3c3nnc(C)n23)cc1Cl	/	/	/	-10.8%	/
O=C(O)CCNCC(=O)O	/	-3.0%[9.22 µM]	/	/	/
CCOC(=O)c1cc2cc(OC)ccc2[nH]1	?	-2.6%	3.55µM*	12µM*	3.98µM*
NNc1nc(-c2ccccc2)cc(-c2ccc(Br)cc2)n1	-8.8%	/	-4.0%	?	-2.9%
O=C(CN1C(=O)CCC1=O)Nc1nc(-c2ccc3ccccc3c2)cs1	14.2%	27.5%	25.8%	16.9µM*	?
O=C(Nc1c(Cl)cccc1Cl)c1cc(-c2cccc(O)c2)on1	/	?	/	23.9µM*	/
COc1cccc(-c2ccnc3c(-c4ccc(F)cc4)c(C)nn23)c1	/	14.8%	/	8.49µM*	/
COc1ccc(OCC(=O)NC2CC(=O)N(c3cccc(OC)c3)C2)cc1 (stereo not drawn)	/	/	/	-5.4%	/
COc1ccc(NC(=O)CSc2n[nH]c(=O)n2C2CC2)cc1OC	4.6%	/	-1.7%	/	-2.6%
CC(=O)Nc1cccc(C(=O)N/N=C/c2c[nH]c3ccccc23)c1	3.9%	/	27.6%	15.1µM*	22.7%
CCc1ccc(NC(=O)[C@H](C)NC(=O)C2CCN(C(=O)[C@@H](NC(=O)OC(C)(C)C)C(C)C)CC2)cc1	6.9%	/	18.4%	21.3µM*	14.6%
CN1CCc2nc(N)nc(-c3nc(N)nc4c3CN(C)CC4)c2C1	/	-7.8%[9.22 µM]	/	/	/
SMILES	ELG1 genotoxic	SMN2 splice enh	NPC1 promoter act	FLuc counter	Rab9 promoter act
O=C(CSc1nnc(-c2ccccc2Cl)o1)N1CCOCC1	?	/	2.24µM*	19µM*	3.55µM*
C=CCOc1ccc(C(=O)/C=C2/C(=O)Nc3ccccc32)cc1	16.1%	/	-4.3%	1.51µM*	-1.6%
CSc1cccc(NC(=O)c2cc(S(=O)(=O)N3CCc4ccccc43)cn2C)c1	-1.7%	/	-8.8%	1.8%	-3.0%
O=C(Nc1nc(-c2ccc(F)c(F)c2)cs1)C1=COCCO1	4.1%	/	19.8%	?	?
COc1cc2ccccc2cc1C(=O)NC(=S)Nc1cccc(C(=O)O)c1	17.4%	19.5%	?	13.5µM*	2.24µM*
CCOc1cccc2cc(C(=O)NCc3ccc(F)cc3)c(=N)oc12	?	/	-3.0%	15.1µM*	-2.0%
CC(=O)N1CCN(C(=S)c2ccc(-c3ccc(Cl)cc3)o2)CC1	0.5%	/	0.0%	?	-0.7%
COc1cccc(C(=O)O/N=C(\C)c2cnccn2)c1	-3.6%	/	-6.1%	5.36µM*	-2.9%
COc1ccc(-c2nn(-c3ccccc3)cc2CO)cc1	?	-43.9%	2.6%	?	?
COc1ccc(/C=C/C(=O)Nc2ccc(Cl)c(Cl)c2)cc1	/	5.7%	/	4.78µM*	/
COC(=O)c1sc(NC(=S)NC(=O)c2ccccc2F)nc1C	?	-15.5%	?	8.49µM*	1µM*
Cc1cc(C)c2c(n1)SCC(=O)N2CC(=O)Nc1cccc(C)c1C	/	11.6%	/	8.2%	/
O=C(Nc1ccc(F)cc1)c1csc(Cc2ccccc2)n1	5.7%	1.2%	?	5.36µM*	?
Oc1ccc(-c2cn3c(n2)SCC3)cc1	16.7%	9.4%	9.7%	?	3.7%
COCCCNC(=O)C[C@H]1C[C@H](C(=O)N2CCCCC2)[C@@]2(CCc3ccccc3)c3[nH]c4cc(CCC(=O)N(C)C)ccc4c3CCN2C1=O	-4.2%	/	/	/	/
CN(C)S(=O)(=O)N1CCc2ccc(NC(=O)C3CCCO3)cc2C1 (stereo not drawn)	6.1%	/	-4.4%	-2.5%	2.3%
CN1CCC[C@@H]1c1cccnc1.O=C(O)c1ccccc1O.O=C([OH2+])c1ccccc1O.O=C([OH2+])c1ccccc1O.O=C([OH2+])c1ccccc1O.[Cu]	/	-18.9%[9.22 µM]	/	/	/
Cn1c(SCc2ccccc2)nnc1-c1cnccn1	19.9%	8.1%	17.7%	-17.8%	6.31µM*
Cc1nc2ccccc2c(=O)n1/N=C/c1c(O)ccc2ccccc12	10.6%	/	-1.4%	0.2%	-2.4%
Cc1ccc(-c2cc(C(=O)N3CCN(c4ccccc4O)CC3)c3ccccc3n2)o1	-0.4%	/	?	0.757µM*	2.24µM*
CCC(C)Oc1ccc(C(=O)Nc2ccc(CN3CCOCC3)cc2)cc1 (stereo not drawn)	-2.4%	/	-5.5%	15.1µM*	-9.5%
CCOc1ccc(S(=O)(=O)n2nc(C)c(S(=O)(=O)N3CCCCC3)c2C)cc1	/	/	/	-9.1%	/
CCc1cc(C(=O)O)c(NC(=O)/C=C/c2ccc(OC)cc2)s1	?	/	2.51µM*	12µM*	2.82µM*
COc1ccc(-c2c3c(=O)n(C)c(=O)n(C)c3c3n2-c2ccccc2NC3c2ccc(OC)cc2)cc1 (stereo not drawn)	/	/	/	4.8%	/
Cc1nc(NC(=S)NC(=O)COc2ccccc2Cl)ccc1Br	-1.9%	-13.4%	-1.3%	-1.4%	-3.2%
SMILES	ELG1 genotoxic	SMN2 splice enh	NPC1 promoter act	FLuc counter	Rab9 promoter act
O=C(Nc1ccc(S(=O)(=O)Nc2cnc3ccccc3n2)cc1)c1ccc(Br)o1	-6.2%	-26.1%	-0.1%	16.9µM*	-5.2%
COc1ccccc1/C=C1\CCC(C2CCCC2)C1=O (stereo not drawn)	14.5%	/	18.1%	19µM*	21.1%
COc1ccc(Nc2nc3ccccc3c3nnc(C)n23)cc1Cl	/	-0.5%	/	23.9µM*	/
O=C(O)c1[nH]c2ccccc2c1C(c1cc(Br)ccc1O)c1c(C(=O)O)[nH]c2ccccc12	3.4%	/	5.5%	-13.6%	9.9%
O=c1c(Cl)c(NCc2ccco2)cnn1C12CC3CC(CC(C3)C1)C2	-8.7%	-15.4%	17.7%	-17.9%	-2.7%
Clc1ccc(CCNc2ncnc3nc[nH]c23)cc1	-1.7%	-63.1%	0.0%	-19.0%	-7.3%

Screening data from PubChem BioAssay.
